Test results: ChEMBL document CHEMBL4513146, “CO-ADD screening of Karazin Kharkiv National University (Ukraine) compounds”
Results with a measured potency or affinity are listed apart.

Tested on: Cryptococcus neoformans
Details: Concentration 32 ug.mL-1; ASSAY_TEST Inhibition of Fungal Growth; detection method Resazurin; Absorption (OD600-OD570); plate type 384well; NBS; CORNING #3640

Compound	Inhibition [%]
Cc1ccc(Oc2nccn3c(=O)n(CC(=O)Nc4cccc(Cl)c4)nc23)cc1	-14.56
COc1cccc(NC(=O)Cn2c(=O)c3nnc(C(C)C)n3c3ccccc32)c1	-13.4
CCOc1ccccc1NC(=O)Cn1nc2c3cc(-c4ccc(OC)cc4)nn3ccn2c1=O	-6.6
CC(C)c1ccc(NC(=O)Cn2nc3c(N4CCCCC4)nccn3c2=O)cc1	-12.25
O=C(Cn1nc2c(N3CCOCC3)nccn2c1=O)Nc1ccc2c(c1)OCO2	-14.42
Cc1cc(C)cc(NC(=O)Cn2nc3ccc(-c4ccc(C)c(C)c4)nn3c2=O)c1	-18.49
CCc1ccc(N(Cc2ccccc2)S(=O)(=O)c2cccn3c(CC)nnc23)cc1	-8.52
CCOC(=O)c1ccccc1NC(=O)Cn1nc2ccc(C(=O)Nc3ccc(OC)cc3)cn2c1=O	-9.29
O=C(Cn1nc2c3cc(-c4ccc(F)cc4)nn3ccn2c1=O)N1CCN(c2ccccc2F)CC1	-19.92
COc1cccc(NC(=O)Cn2nc3c(Oc4cccc(OC)c4)nccn3c2=O)c1	-0.95
CCc1nnc2c(S(=O)(=O)N(Cc3ccccc3F)c3ccc(F)cc3)cccn12	-5.43
N#Cc1cccc(NC(=O)CSc2nnc3c4cc(-c5ccccc5)nn4ccn23)c1	-14.96
COc1ccc(-n2ccn3c(-c4ccc([N+](=O)[O-])cc4)nnc3c2=O)cc1	-26.2
Cc1cc2nn(CC(=O)NC(C)C)c(=O)n2c(-c2ccc(C(F)(F)F)cc2)n1	-4.89
CCCN(C)c1nccn2c(=O)n(CC(=O)Nc3ccc(OC)c(Cl)c3)nc12	-3.69
CC(=O)c1ccc(NC(=O)Cn2nc3ccc(-c4ccccc4)nn3c2=O)cc1	-13.06
COc1ccc(NC(=O)Cn2nc3ccc(SC(C)C)nn3c2=O)cc1OC	-1.1
CCc1ccc(NC(=O)Cn2nc3cc(C)nc(Nc4ccc(C)c(F)c4)n3c2=O)cc1	-2.27
COc1cccc(-n2ccn3c(SCC(=O)c4c(C)[nH]c5ccccc45)nnc3c2=O)c1	-9.48
COc1ccc(CNC(=O)Cn2nc3c(SC4CCCCC4)nccn3c2=O)cc1	-15.36

Compound	Inhibition [%]
CCc1cccc(NC(=O)Cn2nc3c(SC4CCCCC4)nccn3c2=O)c1	-17.3
O=C(CCc1nnc2c3cc(-c4ccc(F)cc4)nn3ccn12)NCc1ccccc1Cl	-27.21
Cc1ccc(C)c(NC(=O)Cn2nc3ccc(-c4ccccc4)nn3c2=O)c1	-11.25
Cc1ccc(NC(=O)CSc2nnc3n(CC4CCCO4)c(=O)c4sccc4n23)cc1F (stereo not given)	-15.18
COc1ccc(NC(=O)Cn2nc3c(N4CCCC(C)C4)nccn3c2=O)cc1OC (stereo not given)	-7.35
Cc1ccc(-c2ccc3nn(Cc4cccc(F)c4)c(=O)n3n2)cc1C	-8.66
COc1ccc(CNC(=O)CCc2nnc3c4cc(-c5ccc(Cl)cc5)nn4ccn23)cc1OC	-19.71
CC(C)c1nnc2c(=O)n(CC(=O)Nc3ccccc3)c3ccccc3n12	-25.44
Cc1cccc(Cn2nc3c(=O)n(-c4cccc(Cl)c4C)ccn3c2=O)c1	-8.02
COc1ccc(CN(c2cc(C)cc(C)c2)S(=O)(=O)c2cccn3cnnc23)cc1F	-10.15
CCc1ccc(N(Cc2ccccc2C)S(=O)(=O)c2cccn3c(C)nnc23)cc1	-8.38
CC(=O)c1cccc(NC(=O)Cn2c(=O)c3nnc(C(C)C)n3c3ccccc32)c1	-19.11
CCCCOc1ccc(-c2cc3c4nnc(SCC(=O)Nc5ccc(OC)cc5)n4ccn3n2)cc1	-13.28
C=Cc1ccc(CSc2nnc3c(=O)n(-c4ccc(F)cc4)ccn23)cc1	-8.26
CCOc1ccc(-n2ccn3c(SCC(=O)Nc4ccc(C)cc4)nnc3c2=O)cc1	-19.05
CCOc1ccc(-c2nc(CSc3nc4ccccc4n4c(C(C)C)nnc34)c(C)o2)cc1	-14.56
CC1CCCN(c2nccn3c(=O)n(CC(=O)Nc4ccc5c(c4)OCO5)nc23)C1 (stereo not given)	-11.4
CC(C)Cn1c(=O)c2sccc2n2c(=O)n(CC(=O)N(C)c3ccccc3)nc12	-10.06
Cc1ccccc1Oc1nccn2c(=O)n(CC(=O)Nc3ccccc3C(F)(F)F)nc12	-11.87
Cc1ccc(Oc2nccn3c(=O)n(CC(=O)Nc4ccccc4C(F)(F)F)nc23)cc1	-7.72
